Many of the other results were omitted from the sample, so hits are more common in it than they were.
Luciferase inh – qHTS Assay for Inhibitors of Firefly Luciferase; purified firefly luciferase, luminescence, 8 min; Luciferin 4-monooxygenase (Photinus pyralis), P08659; Potency, µM (highest dose often 57.1 µM), actives largely listed as inhibitors; hit rate 2.2% among 72,000; note: nearly all actives have a fitted effect of over 40% in size
Target sequence (P08659 whole entry, looked up): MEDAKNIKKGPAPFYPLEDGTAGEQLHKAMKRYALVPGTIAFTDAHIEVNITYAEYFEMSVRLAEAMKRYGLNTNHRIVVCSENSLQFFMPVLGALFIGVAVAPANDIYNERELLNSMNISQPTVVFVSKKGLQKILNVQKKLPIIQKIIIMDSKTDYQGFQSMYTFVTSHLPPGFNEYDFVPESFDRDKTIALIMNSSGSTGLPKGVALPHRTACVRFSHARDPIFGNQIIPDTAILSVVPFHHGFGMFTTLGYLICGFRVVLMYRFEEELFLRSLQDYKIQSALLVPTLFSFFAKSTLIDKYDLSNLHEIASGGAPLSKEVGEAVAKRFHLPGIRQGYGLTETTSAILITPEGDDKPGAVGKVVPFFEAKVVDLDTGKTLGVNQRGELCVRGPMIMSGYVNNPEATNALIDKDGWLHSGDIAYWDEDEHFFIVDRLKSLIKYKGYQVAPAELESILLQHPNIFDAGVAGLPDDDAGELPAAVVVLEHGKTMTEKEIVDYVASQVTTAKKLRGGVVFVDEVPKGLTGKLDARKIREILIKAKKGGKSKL
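Here, luciferase activity is measured as luminescence following an 8 min room-temperature reaction at 10 uM ATP, pH 7.2. Every library sample is titrated.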
IMPase inh – qHTS Assay for Identifying the Cell-Membrane Permeable IMPase Inhibitors | CHO-M1 cells, IP1 accumulation, HTRF TR-FRET ratio | Inositol monophosphatase 1 (Rattus norvegicus), P97697 | 120,000 tested, under 10 active | inhibition (IP1 accumulation), % at 46.1 µM | AID 901, 2007; active = well fitted curve in the direction sought with a large enough effect in the signal ratio, not every such curve was filed as active; inconclusive = small, poorly fitted or top-dose-only effect, or a change in a side signal; inactive = no such curve, though single readings can be large or run the other way; the % refers to the signal ratio;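 note: cells stimulated with carbachol in lithium chloride buffer; higher means more IMPase inhibition seen as more IP1 and lower FRET ratio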
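Cellular IMPase inhibition is scored as a rise in cytosolic IP1, detected by competitive TR-FRET between d2-labelled IP1 and a europium anti-IP1 antibody. M1-expressing CHO cells were stimulated with carbachol for 30 min at 37C, with lithium (50 mM LiCl) present in the buffer.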
p53ts 32C tox – qHTS Screen for Compounds that Selectively Target Cancer Cells with p53 Mutations: Cytotoxicity of p53ts Cells at the Permissive Temperature; H1299-p53A138V at 32C, ATP luminescence viability, 24 h; Potency, µM (top dose mostly 46.1 µM), hits mostly cytotoxic; hit rate 0.93% among 130,000; AID 924, 2007; note: nearly all actives have a fitted effect of over 55% in size
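Cells: H1299 p53ts (A138V), 600/well, pre-incubated 16–30 h at 37C. Cpd up to 46 uM, 24 h, 32C. Readout: ATPlite luminescence, 20 min RT. Normalization: DMSO vs tamoxifen 100 uM. AC50 by Hill equation.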
IkB sig inh – IkB Signaling; ABC-DLBCL IkBa-CBG/CBR dual luciferase ratio, 4 h; response scale: scaled: untreated 0%, proteasome inhibitor 100%; Potency, µM (highest dose often 57.1 µM); hit rate 0.04% among 110,000; AID 445, 2006; active = well fitted curve in the direction sought with a large enough effect in the signal ratio, not every such curve was filed as active; inconclusive = small, poorly fitted or top-dose-only effect, or a change in a side signal; the % refers to the signal ratio;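 note: the direction sought is a rising ratio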
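Luminescence ratio of IκBα-fused green versus native red beetle luciferase in OCI-Ly3 cells, 4 h post-doxycycline with compound; red signal alone, scaled from basal (0%) to zero light (-100%), flagged nonspecific or cytotoxic effects.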
Hsp90 Hop PPI – qHTS Assay for Disrupters of an Hsp90 Co-Chaperone Interaction; hit rate 0.44% among 71,000; AlphaScreen TPR2A-His6 binding biotin-Hsp90 C-terminal peptide; Potency, µM (doses to about 57 µM); active = well fitted curve in either direction with a large enough effect; inconclusive = small, poorly fitted or top-dose-only effect, or another doubt
p53ts 39C tox – qHTS Screen for Compounds that Selectively Target Cancer Cells with p53 Mutations: Cytotoxicity of p53ts Cells at the Nonpermissive Temperature; H1299-p53A138V viability at 39C, ATP luminescence, 24 h; hit rate 1.5% among 130,000; Potency, µM (doses to about 46.1 µM), most hits filed as cytotoxic; note: nearly all actives have a fitted effect of over 55% in size
A number is an active result; n = inactive; u = inconclusive; x = not tested or not shown; [ ] = another dose, or the depositor's remark. Unless noted, calls come from the whole dose curve; as a rule, active = well fitted curve in the direction sought with a large enough effect; inconclusive = small, poorly fitted or top-dose-only effect, or another doubt; inactive = no such curve, though single readings can be large; an effect the other way counts as inactive or inconclusive.

SMILES	Luciferase inh	IMPase inh	p53ts 32C tox	IkB sig inh	Hsp90 Hop PPI	p53ts 39C tox
CCN(CC)c1ccc(NC(=O)Nc2cccc(C(C)=O)c2)cc1	7.94µM	n	12.6µM	u	n	12.6µM
Nc1ccc2c(c1)CCC2=O	12.6µM	x	n	n	n	n
N#Cc1cc2cc3c(cc2nc1N1CCCCC1)OCCO3	13µM	n	n	n	n	n
Cc1ccc(Cl)cc1-n1ncc2c(N3CCN(Cc4ccccc4)CC3)ncnc21	x	x	16µM	u	x	20µM
CCCCC(CC)CNC(=O)c1ccc2c(=O)n(CCOC)c(=O)[nH]c2c1 (stereo not given)	x	x	u	u	x	n
O=C1C(C=NCCN2CCOCC2)=C(O)c2ccccc21	12.6µM	x	n	n	n[11 µM]	n
COc1ccccc1C(=O)Nc1cccc(-c2cn3ccsc3n2)c1	12.6µM	n	n	u	n	n
CN(Cc1ccccc1)C(=O)Cn1c(=O)c2cccn2c2ccc(F)cc21	x	x	n	n	x	n
O=C(CSc1nnc(-c2ccccc2F)o1)Nc1ccccc1Cl	x	x	u	n	x	12.6µM
CC(C)(C)OC(=O)N1CCC(c2c(C(=O)NCCN3CCC(Cc4ccccc4)CC3)cnn2-c2ccc(F)cc2)CC1	x	x	u	u	x	25µM
O=C(Nc1ccccc1)c1ccccc1O	20µM	n	u	u	n	n
CC1CCc2nc(NC(=O)C3CCCO3)sc2C1 (stereo not given)	13µM	n	10µM	u	n	13µM
Cc1nc2cc(NC(=O)Nc3nccs3)ccc2n1C	6.3µM	n	7.9µM	n	n	7.9µM
CC(C)N(Cc1ccccc1)S(=O)(=O)c1n[nH]c(C(C)(C)C)n1	n[11.4 µM]	x	n[9.22 µM]	n[11.4 µM]	n[11 µM]	n[9.22 µM]
Cn1ccnc1SCC(=O)Nc1ccc2ccccc2c1	12.6µM	n	u	u	n	u
O=C(Cc1cccs1)Nc1c(C(=O)Nc2ccc(F)cc2)oc2ccccc12	x	x	n	u	x	n
Cc1ccsc1C(=O)NC(C)c1ccc2c(c1)OCO2 (stereo not given)	x	n	n	x	x	n
c1ccc(-c2nc3nonc3nc2-c2ccccc2)cc1	n	n	u	n	u	12.6µM
COc1ccccc1NC(=O)C1=C(C)Nc2nc(SCc3ccccc3F)nn2C1c1cccnc1 (stereo not given)	x	x	n	n	x	n
COc1cc2c(=O)c(C(=O)c3ccc(C)c(C)c3)cn(Cc3ccccc3F)c2cc1OC	x	x	n	u	x	n
Cc1cc(C)cc(N2C(=O)CC(Sc3nnnn3-c3ccccc3)C2=O)c1 (stereo not given)	x	n	x	x	x	x
CN1c2cc(Cl)ccc2-c2nc(SCC(=O)Nc3ccc(F)cc3F)ncc2S1(=O)=O	x	x	n	n	x	10µM
Cc1cc(=O)oc2c(OS(C)(=O)=O)c(OS(C)(=O)=O)ccc12	n[11.4 µM]	x	n[9.22 µM]	n[11.4 µM]	n[11 µM]	n[9.22 µM]
Cc1ccc(-c2cc(C(=O)N3CCN(c4ccccc4)CC3)c3ccccc3n2)cc1C	x	x	13µM	n	x	10µM
O=C(COC(=O)c1cccc(NC(=O)c2ccco2)c1)c1ccc(Br)cc1	2.51µM	n	n	u	n[11 µM]	n
SMILES	Luciferase inh	IMPase inh	p53ts 32C tox	IkB sig inh	Hsp90 Hop PPI	p53ts 39C tox
CCN1CCN(C(=O)c2ccc3c(c2)N(Cc2c(F)cccc2Cl)C(=O)c2ccccc2S3)CC1	x	x	n	u	x	n
COc1cccc(NC(=O)CSc2nnc(-c3cccc(OC)c3)o2)c1	x	x	12.6µM	u	x	10µM
Cc1cc(C)cc(C(=O)Nc2nnc(SCC(=O)N3CCCc4ccccc43)s2)c1	x	n	x	x	x	n
CCCCCOc1ccc(CN2CCOCC2)cc1Cl	25µM	n	u	n	n	n
Cc1cnc(CNc2nc(-c3ccc(N(C)C)cc3)nc3ccccc23)cn1	0.794µM	x	10µM	n[11.4 µM]	n	10µM
O=C(Nc1cccc(-c2cn3ccccc3n2)c1)c1cccc(Cl)c1	x	n	x	x	x	x
c1cncc(Nc2nc(-c3cccnc3)cs2)c1	n	n	n	n	n	n
Cc1ccc(NC(=O)c2ccccc2)cc1	x	n	x	x	x	x
CC1CN(C(=O)N2CCC(C(=O)NCCCc3ccccc3)CC2)c2cc(Cl)ccc2O1 (stereo not given)	x	x	n	u	x	n
O=C(N/N=C/c1ccccc1O)c1cc(-c2ccccc2)n[nH]1	x	x	n	x	x	16µM
Cc1ccc(O)c(N=CC2=C(O)c3ccccc3C2=O)c1	25.1µM	u	u	u	u	u
CC[C@H](C)[C@@H]1O[C@]2(CC[C@@H]1C)C[C@H]1C[C@H](CC=C(C)[C@@H](O[C@@H]3C[C@H](OC)[C@H](O[C@@H]4C[C@H](OC)[C@H](O)[C@H](C)O4)[C@H](C)O3)[C@@H](C)C=CC=C3CO[C@@H]4[C@@H](O)C(C)=C[C@@H](C(=O)O1)[C@]34O)O2	n	n	u	n	n	12.6µM
Cc1noc(C)c1-c1nccc(NCc2cccnc2)n1	n[2.29 µM]	x	n	n[11.4 µM]	n	n
CCOc1ccccc1N(C)C(=O)c1cc(S(=O)(=O)NCc2ccc(C)cc2)ccc1F	x	x	n	u	x	n
CN(c1ccccc1)S(=O)(=O)c1ccc(C(=O)Nc2nnc(-c3ccc(F)cc3)o2)cc1	n	n	n	n	n	u
CCc1cccc(C)c1NC(=O)Cn1ccn(-c2cccc(OC)c2)c(=O)c1=O	x	x	n	u	x	n
COc1cc(/C=N/NC(=O)c2cc(-c3ccccc3)n[nH]2)ccc1O	x	x	n	x	x	n
Cc1ccc(NC(=O)C2CCCN2S(=O)(=O)c2cccc3cccnc23)cc1C (stereo not given)	x	x	n	n	x	n
O=C(Nc1ccccc1)Nc1cccc2cccnc12	20µM	n	n	u	n	n
Cc1ccc(NC(=O)c2ccccc2O)cc1	5.01µM	n	14.1µM	u	n	10µM
O=C(Nc1ccc(C(=O)N2CCOCC2)cc1)Nc1cccc(Cl)c1	15.8µM	x	n	n	n	n
CCCCC(=O)Nc1cccc(-c2cn3ccsc3n2)c1	12.6µM	n	u	n	n	n
O=C1c2ccccc2C(O)(O)[C@@]1(O)[C@]1(O)C(=O)c2ccccc2C1(O)O	n[11.4 µM]	x	n[9.22 µM]	n[11.4 µM]	n[11 µM]	n[9.22 µM]

Screening results (PubChem)
